# Measured values published in PubChem BioAssay (NCATS).
# Inconclusive results are not listed. Values without a mark were called inactive. Calls of active or inactive are those of the source. Calls come from the whole dose curve; as a rule, active = well fitted cell-killing curve with a large enough effect; inconclusive = small, poorly fitted or top-dose-only effect, or effect the other way; inactive = no such curve, though single readings can be large or run the other way.
# Key:
# [1] = Quantitative High-Throughput drug screen in 47 multiple myeloma cell lines against the NCATS MIPE library collection: MM1S_ATCC cell viability assay (AID 1918980); note: nearly all actives have a fitted effect of over 45% in size; note: potency is the fitted concentration of half-maximal effect
# How it was run: (§1)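 MIPE 4.0 approved/investigational drugs; 500 cells/well; 48 h 37 °C humidified 5% CO2; CTG luminescence readout; DMSO = 100%, media = 0% viability.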
# [2] = Quantitative High-Throughput drug screen in 47 multiple myeloma cell lines against the NCATS MIPE library collection: U266_ATCC cell viability assay (AID 1919864); note: nearly all actives have a fitted effect of over 35% in size; note: potency is the fitted concentration of half-maximal effect
# How it was run: as §1
# [3] = Quantitative High-Throughput drug screen in 47 multiple myeloma cell lines against the NCATS MIPE library collection: XG6_PLB cell viability assay (AID 1919865); note: nearly all actives have a fitted effect of over 40% in size; note: potency is the fitted concentration of half-maximal effect
# How it was run: as §1
# [4] = Quantitative High-Throughput drug screen in 47 multiple myeloma cell lines against the NCATS MIPE library collection: XG1_PLB cell viability assay (AID 1919866); note: nearly all actives have a fitted effect of over 35% in size; note: potency is the fitted concentration of half-maximal effect
# How it was run: as §1
# [5] = Quantitative High-Throughput drug screen in 47 multiple myeloma cell lines against the NCATS MIPE library collection: VP6_DJ cell viability assay (AID 1919867); note: nearly all actives have a fitted effect of over 40% in size; note: potency is the fitted concentration of half-maximal effect
# How it was run: as §1
# [6] = Quantitative High-Throughput drug screen in 47 multiple myeloma cell lines against the NCATS MIPE library collection: PE2_PLB cell viability assay (AID 1919869); note: nearly all actives have a fitted effect of over 35% in size; note: potency is the fitted concentration of half-maximal effect
# How it was run: as §1
# [7] = Quantitative High-Throughput drug screen in 47 multiple myeloma cell lines against the NCATS MIPE library collection: PCM6_Riken cell viability assay (AID 1919870); note: nearly all actives have a fitted effect of over 30% in size; note: potency is the fitted concentration of half-maximal effect
# How it was run: as §1
# [8] = Quantitative High-Throughput drug screen in 47 multiple myeloma cell lines against the NCATS MIPE library collection: LP1_DSMZ cell viability assay (AID 1918982); note: nearly all actives have a fitted effect of over 35% in size; note: potency is the fitted concentration of half-maximal effect
# How it was run: as §1
# [9] = Quantitative High-Throughput drug screen in 47 multiple myeloma cell lines against the NCATS MIPE library collection: KMS28PE_JCRB cell viability assay (AID 1918983); note: nearly all actives have a fitted effect of over 35% in size; note: potency is the fitted concentration of half-maximal effect
# How it was run: as §1
# [10] = Quantitative High-Throughput drug screen in 47 multiple myeloma cell lines against the NCATS MIPE library collection: KMS34_JCRB cell viability assay (AID 1918985); note: nearly all actives have a fitted effect of over 40% in size; note: potency is the fitted concentration of half-maximal effect
# How it was run: as §1
# [11] = Quantitative High-Throughput drug screen in 47 multiple myeloma cell lines against the NCATS MIPE library collection: OPM1_PLB cell viability assay (AID 1918989); note: nearly all actives have a fitted effect of over 40% in size; note: potency is the fitted concentration of half-maximal effect
# How it was run: as §1
# [12] = Quantitative High-Throughput drug screen in 47 multiple myeloma cell lines against the NCATS MIPE library collection: SKMM1_PLB cell viability assay (AID 1919863); settings: SKMM1 myeloma viability, CellTiter-Glo ATP, 48 h; viability: stronger effect = lower value; note: nearly all actives have a fitted effect of over 35% in size; note: potency is the fitted concentration of half-maximal effect; for viability: series mostly up to about 46 µM
# How it was run: as §1
# [13] = Quantitative High-Throughput drug screen in 47 multiple myeloma cell lines against the NCATS MIPE library collection: RPMI8226_ATCC cell viability assay (AID 1919871); note: nearly all actives have a fitted effect of over 30% in size; note: potency is the fitted concentration of half-maximal effect
# How it was run: as §1
# [14] = Quantitative High-Throughput drug screen in 47 multiple myeloma cell lines against the NCATS MIPE library collection: OPM2_DSMZ cell viability assay (AID 1919872); note: nearly all actives have a fitted effect of over 30% in size; note: potency is the fitted concentration of half-maximal effect
# How it was run: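 We plated 500 myeloma cells per well, pinned in MIPE 4.0 compounds, and incubated for 48 hours at 37C. ATP was then quantified with CellTiter-Glo, with DMSO and media-only wells defining 100% and 0%.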
# [15] = Quantitative High-Throughput drug screen in 47 multiple myeloma cell lines against the NCATS MIPE library collection: MM1R_ATCC cell viability assay (AID 1918981); note: nearly all actives have a fitted effect of over 35% in size; note: potency is the fitted concentration of half-maximal effect
# How it was run: as §1
# [16] = Quantitative High-Throughput drug screen in 47 multiple myeloma cell lines against the NCATS MIPE library collection: L363_DSMZ cell viability assay (AID 1918984); note: nearly all actives have a fitted effect of over 40% in size; note: potency is the fitted concentration of half-maximal effect
# How it was run: as §1
# [17] = Quantitative High-Throughput drug screen in 47 multiple myeloma cell lines against the NCATS MIPE library collection: OCIMY7_PLB cell viability assay (AID 1918987); note: potency is the fitted concentration of half-maximal effect; nearly all actives have a fitted effect of over 65% in size
# How it was run: as §1
# [18] = Quantitative High-Throughput drug screen in 47 multiple myeloma cell lines against the NCATS MIPE library collection: UTMC2_PLB cell viability assay (AID 1919868); note: potency is the fitted concentration of half-maximal effect; nearly all actives have a fitted effect of over 55% in size
# How it was run: as §1
# [19] = Quantitative High-Throughput drug screen in 47 multiple myeloma cell lines against the NCATS MIPE library collection: OCIMY5_PLB cell viability assay (AID 1918988); note: potency is the fitted concentration of half-maximal effect; nearly all actives have a fitted effect of over 65% in size
# How it was run: as §1
# [20] = Quantitative High-Throughput drug screen in 47 multiple myeloma cell lines against the NCATS MIPE library collection: OCIMY1_PLB cell viability assay (AID 1918979)
# How it was run: as §1
smiles,measurement,setting,value
COc1cc2nc(N(C)CCCNC(=O)C3CCCO3)nc(N)c2cc1OC (configuration not stated),Potency,[1],inactive
same,Potency,[2],inactive
same,Potency,[3],inactive
same,Potency,[4],inactive
same,Potency,[5],inactive
same,Potency,[6],inactive
same,Potency,[7],inactive
Cn1c(=O)c2[nH]cnc2n(C)c1=O,Potency,[1],23.5 µM (active)
same,Potency,[8],inactive
same,Potency,[9],inactive
same,Potency,[10],inactive
same,Potency,[11],inactive
same,viability,[12],104%
same,Potency,[2],20.9 µM (active)
same,Potency,[3],26.4 µM (active)
same,Potency,[6],inactive
same,Potency,[7],inactive
same,Potency,[13],inactive
same,Potency,[14],inactive
CS(=O)(=O)CCNCc1ccc(-c2ccc3ncnc(Nc4ccc(OCc5cccc(F)c5)c(Cl)c4)c3c2)o1,Potency,[1],0.166 µM (active)
same,Potency,[15],18.7 µM (active)
same,Potency,[8],18.7 µM (active)
same,Potency,[9],26.4 µM (active)
same,Potency,[16],9.35 µM (active)
same,Potency,[10],29.6 µM (active)
same,Potency,[17],0.0833 µM (active)
same,Potency,[11],6.62 µM (active)
same,Potency,[12],23.5 µM (active)
same,Potency,[2],5.9 µM (active)
same,Potency,[3],0.001 µM (active)
same,Potency,[4],0.0187 µM (active)
same,Potency,[5],1.66 µM (active)
same,Potency,[18],1.18 µM (active)
same,Potency,[6],1.66 µM (active)
same,Potency,[7],1.18 µM (active)
same,Potency,[13],26.4 µM (active)
same,Potency,[14],16.6 µM (active)
CC(COc1ccccc1)N(CCCl)Cc1ccccc1 (configuration not stated),Potency,[8],inactive
same,Potency,[10],inactive
same,viability,[12],112%
same,Potency,[2],inactive
same,Potency,[13],inactive
same,Potency,[14],inactive
C[C@H]1c2cccc(O)c2C(O)=C2C(=O)[C@]3(O)C(O)=C(C(N)=O)C(=O)[C@@H](N(C)C)[C@@H]3[C@@H](O)[C@@H]21,Potency,[8],inactive
same,Potency,[17],11.8 µM (active)
same,Potency,[19],23.5 µM (active)
same,Potency,[3],18.7 µM (active)
same,Potency,[4],18.7 µM (active)
Cc1cnc(C(=O)NCCc2ccc(S(=O)(=O)NC(=O)NC3CCCCC3)cc2)cn1,Potency,[20],inactive
same,Potency,[8],20.9 µM (active)
same,Potency,[4],20.9 µM (active)
same,Potency,[6],14.8 µM (active)
same,Potency,[7],16.6 µM (active)
same,Potency,[13],16.6 µM (active)
same,Potency,[14],inactive
COc1ccccc1OCC(O)CN1CCN(CC(=O)Nc2c(C)cccc2C)CC1 (configuration not stated),Potency,[15],inactive
same,Potency,[8],inactive
same,Potency,[11],inactive
same,viability,[12],110%
same,Potency,[2],inactive
same,Potency,[3],inactive
same,Potency,[4],inactive
same,Potency,[5],inactive
same,Potency,[6],inactive
same,Potency,[14],inactive
COc1nc(C)nc(Cl)c1NC1=NCCN1,Potency,[1],26.4 µM (active)
same,Potency,[15],inactive
same,Potency,[8],inactive
same,Potency,[9],inactive
same,Potency,[16],inactive
same,Potency,[17],18.7 µM (active)
same,Potency,[11],inactive
same,Potency,[2],20.9 µM (active)
same,Potency,[14],inactive
COc1cc2nc(N3CCN(C(=O)C4COc5ccccc5O4)CC3)nc(N)c2cc1OC (configuration not stated),Potency,[15],20.9 µM (active)
same,Potency,[8],11.8 µM (active)
same,Potency,[9],23.5 µM (active)
same,Potency,[10],inactive
same,Potency,[17],18.7 µM (active)
same,Potency,[11],18.7 µM (active)
same,viability,[12],137%
same,Potency,[3],20.9 µM (active)
same,Potency,[4],29.6 µM (active)
same,Potency,[6],18.7 µM (active)
same,Potency,[7],20.9 µM (active)
same,Potency,[13],16.6 µM (active)
same,Potency,[14],inactive
CC(C)C(=O)Nc1ccc([N+](=O)[O-])c(C(F)(F)F)c1,Potency,[1],1.66 µM (active)
same,Potency,[15],3.72 µM (active)
same,Potency,[8],inactive
same,Potency,[10],inactive
same,Potency,[17],2.96 µM (active)
same,Potency,[11],8.33 µM (active)
same,Potency,[2],4.69 µM (active)
same,Potency,[3],1.05 µM (active)
same,Potency,[4],1.87 µM (active)
same,Potency,[5],3.32 µM (active)
same,Potency,[6],3.32 µM (active)
same,Potency,[7],3.32 µM (active)
same,Potency,[13],inactive
same,Potency,[14],inactive
Clc1ccccc1C(c1ccccc1)(c1ccccc1)n1ccnc1,Potency,[20],inactive
same,Potency,[17],18.7 µM (active)
same,Potency,[2],inactive
same,Potency,[3],5.9 µM (active)
same,Potency,[5],14.8 µM (active)
same,Potency,[13],14.8 µM (active)
